Compounds with a hit are over-represented: about 22% of the library has one in this group of screens.
LmPK inh = blocks Leishmania mexicana pyruvate kinase activity. 0.37% of 290,000 active. purified LmPK, Kinase-Glo ATP luminescence, 1 h. Potency, µM (top dose mostly 57.5 µM), for inactives: at the top dose activity change, negative = inhibition, most hits filed as inhibitors; further: potency means the concentration at half of the fitted maximal effect; on the % scale 0 is the no-effect control and ±100 the full control effect
Target sequence (Q27686 whole entry, looked up): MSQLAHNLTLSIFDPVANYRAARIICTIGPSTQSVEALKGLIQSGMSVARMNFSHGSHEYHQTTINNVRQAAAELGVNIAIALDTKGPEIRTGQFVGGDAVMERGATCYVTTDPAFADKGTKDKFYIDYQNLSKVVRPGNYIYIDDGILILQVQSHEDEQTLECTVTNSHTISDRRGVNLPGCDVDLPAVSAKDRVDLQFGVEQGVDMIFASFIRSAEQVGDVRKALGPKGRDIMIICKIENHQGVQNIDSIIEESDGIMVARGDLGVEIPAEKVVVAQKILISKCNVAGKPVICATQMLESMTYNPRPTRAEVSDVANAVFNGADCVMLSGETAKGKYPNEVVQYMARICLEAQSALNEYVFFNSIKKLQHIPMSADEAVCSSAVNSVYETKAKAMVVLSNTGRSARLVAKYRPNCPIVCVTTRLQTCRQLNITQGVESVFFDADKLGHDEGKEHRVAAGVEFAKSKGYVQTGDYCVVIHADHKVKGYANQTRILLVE
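In 50 mM imidazole pH 7.2 with 7 mM MgCl2, LmPK (0.1 nM) turned over PEP (0.5 mM) and ADP (0.1 mM) for 1 h at room temperature. Luciferase read-out of ATP.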
Pf growth 96h = P. falciparum growth inhibition at 96 hours | P. falciparum luciferase reporter growth, 96 h | Potency, µM (titrated, usually from 28.7 µM), for the others: at the top dose activity change, negative = inhibition, hits mostly inhibitors | 6.9% of 320,000 active | AID 504834; further: potency means the concentration at half of the fitted maximal effect; on the % scale 0 is the no-effect control and ±100 the full control effect
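Two parasite generations (96 h, 37 C, 5% CO2) of compound exposure in infected erythrocytes (0.05% parasitemia, 2% hematocrit). Luciferase-reporter P. falciparum; decreased luminescence indicates inhibited growth, aimed at apicoplast-acting delayed death.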
Shiga inhibitor = blocks Shiga toxin action in Vero cells; Vero cells, Shiga toxin protein synthesis inhibition reporter; inhibition, % at 38.7 µM; 9.2% of 290,000 active; AID 2315; in the data active means inhibition mostly above about 28%, no sharp cut-off; inactive means mostly below about 43%; further: 0% is about no effect
Pf growth 48h = P. falciparum growth inhibition at 48 hours (one generation). P. falciparum luciferase growth in erythrocytes, 48 h. Potency, µM (doses to about 28.7 µM), for inactives: at the highest dose activity change, negative = inhibition, hits mostly inhibitors. 5.9% of 310,000 active. AID 504832; further: potency means the concentration at half of the fitted maximal effect; on the % scale 0 is the no-effect control and ±100 the full control effect
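Luciferase-expressing parasites in RBCs, 2% Hct / 0.1% parasitemia final; RPMI 1640 + 0.5% Albumax; 37 C, 5% CO2, one generation; luminescence read-out, lower signal = inhibition.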
Cycloheximide cs = counter-screen for Shiga toxin inhibitors: cycloheximide protein synthesis inhibition; cell reporter, cycloheximide protein synthesis inhibition counterscreen; AID 2314; 12% of 300,000 active; max response, %; in the data active means max response mostly above about 13%, no sharp cut-off; inactive means mostly below about 14%; further: read at 38.3 µM for the half of the compounds with a filed dose; 0% is about no effect
The depositor's hits bear a star; i = inactive; u = inconclusive; x = no result given; [ ] = remark or other dose. Unless noted, the call rests on the fitted dose curve; in most records, active means well fitted inhibition curve with a large enough effect; inconclusive means small, poorly fitted or top-dose-only effect, or another doubt; inactive means no such curve, though single readings can be large or run the other way.

SMILES	LmPK inh	Pf growth 96h	Shiga inhibitor	Pf growth 48h	Cycloheximide cs
CCCC[C@]12Cc3cc(C#N)ccc3C(O1)c1c(c3ccccc3oc1=O)O2	-2.6%[11.5 µM]	u	i	-14.8%[5.75 µM]	-3.5
CCN(C(=O)CSc1nnc(-c2ccc3c(c2)OCO3)o1)C1CCS(=O)(=O)C1 (centres undefined)	x	-28.3%	x	-11.2%	x
Cc1ccc(-c2c[n+](CC(=O)c3cccs3)c3n2CCC3)cc1	-11.1%	4.15µM*	11.5	2.33µM*	3.5
O=C(Nc1nc2ccccc2s1)Nc1ccc(F)cc1F	-0.2%	-16.6%	72.1*	106.6%	53.0*
COc1ccc2cc(C3OCCO3)c(Cl)nc2c1	-14.3%	18.4%	128.1*	183.8%	60.1*
COc1ccc(OC)c(NS(=O)(=O)c2ccc3c(c2)n(C)c(=O)n3C)c1	-4.4%	x	-8.7	-9.9%	-3.7
COc1cc(CNc2cc(C)ccc2C)cc(OC)c1OC	-2.8%	u	-10.2	5.22µM*	13.3
CCCn1c(N2CCN(CC(=O)c3c[nH]c4ccccc34)CC2)nc2c1c(=O)[nH]c(=O)n2C	2.1%	0.738µM*	-5.0	9.28µM*	-1.2
COC(=O)Cn1c(=NC(=O)CSCC(=O)NC2CCCCC2)sc2cc(OC)ccc21	4.2%	u	-18.4	u	-6.4
COC(=O)c1cccc(COC(=O)c2ccc(CS(=O)(=O)c3ccc(C)cc3)cc2)c1	-2.3%	12.4%	-12.1	-27.3%	-2.5
CCOc1cc(/C=C2\COc3ccccc3C2=O)ccc1OCC(=O)N(C)C	2.4%	u	-6.3	14.7µM*	-2.7
COc1cccc(/C=N/NC(=O)c2cnccn2)c1O	-21.2%	-14.6%	88.8*	u	37.3*
CCCCNc1c(-c2cccc(SC3CCCCC3)c2)nc2ccc(Cl)cn12	x	u	x	10.4µM*	x
COC(=O)c1ccccc1NS(=O)(=O)c1ccc(Cl)nc1	10.2%	-4.6%	-10.7	28.2%	-0.6
CCC(=O)NNC(=S)NC(=O)c1ccc(C)cc1	4.7%	38.8%	51.2*	0.0%	31.1*
CC(=O)c1c(C)[nH]c(C(=O)Nc2ccc(S(=O)(=O)N(C)C)cc2)c1C	-14.3%	13.1µM*	9.5	u	2.5
Cc1ccc(-n2c(C)cc(/C=C3/C(=O)NC(=O)N(Cc4ccco4)C3=O)c2C)cc1	0.0%	u	-6.0	-21.1%	-1.3
O=C(OCc1nc2ccccc2s1)c1cccc(S(=O)(=O)N2CCOCC2)c1	-5.2%	76.4%	108.3*	114.0%	37.1*
COc1cc(NC(=O)c2cccs2)c(OC)cc1NC(=O)Nc1ccc(F)cc1	5.7%	40.0%	1.2	6.4%	-1.0
C#CCn1c(S(=O)(=O)Cc2ccccc2Cl)nc(-c2ccccc2)c1-c1ccccc1	5.4%	u	-4.6	8.28µM*	5.7
COc1ccc(S(=O)(=O)N2CCc3ccccc32)cc1C(=O)NCCc1ccccn1	3.7%	u	-15.4	10.4µM*	6.3
COc1ccc(OC)c(NC(=O)COC(=O)CNC(=O)c2ccc(OC)c(OC)c2)c1	14.8%	-1.8%	-18.1	x	-5.1
Cc1ccc(-n2nc(-c3ccco3)cc2C(=O)O)c(C)c1	8.7%	-4.5%	-4.1	40.7%	-1.8
Cc1cc(C)nc(Nc2nc3ccccc3s2)n1	-2.4%	1.65µM*	59.1*	154.7%	39.3*
CCCc1cc(NCCCn2ccnc2)n2nc(C)c(-c3ccccc3)c2n1	3.8%	0.415µM*	-5.9	u	-6.8
SMILES	LmPK inh	Pf growth 96h	Shiga inhibitor	Pf growth 48h	Cycloheximide cs
CC1(C)NC(=O)N(CC(=O)Nc2cc(S(=O)(=O)N3CCOCC3)ccc2N2CCOCC2)C1=O	6.6%	7.38µM*	-10.7	19.2%	4.8
COCCn1c(Cc2ccccc2)nnc1SCC(=O)Nc1oc(C)c2c(C)n[nH]c(=O)c12	x	13.2%	x	-6.4%	x
Cc1cc(=O)oc2cc(OCC(=O)Nc3c(C)n(C)n(-c4ccccc4)c3=O)c(Cl)cc12	x	1.8%	x	-3.0%	x
CC(C)(C)NC(=O)CSc1nc2[nH]ncc2c(=O)[nH]1	15.3%	0.0%	8.8	-13.2%	-2.4
C=CCc1cc(C)ccc1OCCOCCC(C(=O)OCC)C(=O)OCC	1.4%	11.7µM*	10.4	-21.3%	0.7
Cc1ccc(S(=O)(=O)N(C)c2ccc(C(=O)Nc3cccnc3)cc2)cc1	-4.4%	10.4µM*	-16.2	-17.8%	0.7
COc1cc(/C=N\Nc2ccc([N+](=O)[O-])cc2)ccc1OCC(=O)Nc1ccc(C)c(C)c1	-1.6%	71.8%	56.9	u	8.8
CCC1OC(=O)C(C)[C@@H](O[C@H]2C[C@@](C)(OC)C(O)C(C)O2)C(C)[C@@H](O[C@@H]2OC(C)CC(N(C)C)C2O)[C@@](C)(O)CC(C)C(=O)[C@@H](C)C(O)[C@]1(C)O (some centres undefined)	x	u	x	-14.0%	x
Cc1cc(NC(=O)CSC2=NS(=O)(=O)c3ccccc3N2)no1	x	-1.5%	x	-27.5%	x
Cc1ccc(OCCc2csc(N)n2)cc1	1.1%	88.7%	54.1*	61.4%	34.2*
CC(C)(C)c1ccc(-c2nnc3sc(-c4ccccn4)nn23)cc1	-2.1%	-23.6%	91.3*	x	46.2*
CC12Cc3ccc4ccccc4c3C=C1C[N+](C)(C)C2 (centres undefined)	-2.4%	1.65µM*	-10.5	x	-3.1
COc1ccccc1/C=C1\SC(=S)N(CCC(=O)Nc2cc(C)on2)C1=O	-2.3%	9.28µM*	-10.5	-7.4%	-6.4
Cn1c(=O)c2c(ncn2CC(=O)N/N=C/C=C\c2ccccc2[N+](=O)[O-])n(C)c1=O	-7.1%	21.5%	-10.3	15.0%	1.9
COc1cccc(/C=N/n2c(C3CCCCC3)n[nH]c2=S)c1	-11.8%	13.6%	-4.4	x	-2.9
CCC(=O)NCCc1nc2cc(NC(=O)c3ccc(Cl)cc3)ccc2n1C	-1.6%	312.0%	63.7*	185.6%	51.9*
NC(=O)c1ccc(-n2nnnc2SCC(=O)NC2CCCCC2)cc1	-3.8%	13.1µM*	-3.5	26.7%	-4.1
N#C/C(=C\c1ccc(N2CCCCC2)o1)C(N)=O	0.8%	-6.8%	20.0	85.1%	16.9*
Nc1c2ccccc2nc2ccccc12	0.1%	4.65µM*	-12.4	5.22µM*	-1.7
COc1ccc(CCNC(=O)c2ccccc2NS(=O)(=O)c2cc(C(=O)O)ccc2OC)cc1	1.5%	-2.6%	-5.5	-19.1%	-4.3
COc1ccc(C(CNC(=O)c2cccc(NS(=O)(=O)c3ccc(C)c(F)c3)c2)N(C)C)cc1 (centres undefined)	x	11.7µM*	x	u	x
COc1ccc(CN2CCCC(N3CCN(c4ccc(OC)cc4)CC3)C2)cc1 (centres undefined)	-7.0%	-14.6%	1.1	-33.9%	-2.0
O=C(NCc1ccco1)C1CCN(c2ccc(S(=O)(=O)N3CCOCC3)cc2[N+](=O)[O-])CC1	-1.8%	u	-19.0	u	-0.5
CCN1CCN(c2c(/C=C3\SC(=S)N(Cc4ccco4)C3=O)c(C)c(C#N)c(=O)n2C)CC1	4.4%	u	-11.3	2.33µM*	-2.1
CC(C)(C)OC(=O)NC(NC(=O)OCC1c2ccccc2-c2ccccc21)C(=O)O (centres undefined)	x	x	-3.1	x	-4.2
COC(=O)c1[nH]c2c(c1C)C(=O)CC(c1ccc(OC)cc1)C2 (centres undefined)	0.6%	5.3%	2.0	x	-1.5
